Hsp70 activator – transcriptional activators of Hsp70. HeLa Hsp70 promoter luciferase reporter, luminescence; scaled: vehicle 0, proteasome-inhibitor control 100%. activation, % at 10 µM. actives 0.04% (n = 200,000). AID 1203;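 active means activation above the mean across all tested compounds plus 3 SD, cutoff set per campaign, cut at about 5.5% in these data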;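 further: 100% = MG132 at 30 µM as the positive control and 0% = DMSO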
Wee1 degr inh – blocks degradation of human Wee1 kinase; HeLa Luc-Wee1K328M stability, luciferase luminescence; 100% = proteasome inhibitor MG132 effect; reporter increase, % at 5 µM; actives 1.2% (n = 220,000);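 active means activation above the mean of all tested compounds plus 3 SD, set per screening run, cut at about 8.8% in these data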;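 further: cells exposed to compound for 20 h before luminescence read; 0% = DMSO alone and 100% = MG132 at 30 µM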
DTT redox prof – compounds producing H2O2 with reducing agent – biochemical, NIH compound library profiling, artefact control for MLSCN library redox annotation, primary screen. DTT-dependent redox cycling H2O2, phenol red/HRP absorbance; 100% = 100 µM peroxide control, 0% = buffer. activation, % at 10 µM. actives 0.03% (n = 200,000). AID 878;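 active means activation of at least 50% relative to the plate's high and low controls in the primary single-dose screen; inactive means activation below 50%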;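 further: compound incubated with DTT at 0.8 mM final as the reducing agent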
HSV replic up – HSV replication enhancement; HSV replication augmentation in cells, fold increase; maximum fold increase; actives 0.005% (n = 220,000); in the data active means maximum fold increase above about 1.5; tested in PC3 cells
p97 inhibitor – inhibitors of human p97 ATPase; AID 1481; recombinant p97 ATPase, Kinase-Glo ATP luminescence, 3 h; actives 0.42% (n = 220,000); inhibition, % at 8 µM; in the data active means inhibition above about 15%;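 further: 0% = DMSO vehicle and 100% = wells lacking enzyme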
Target sequence (P55072 whole entry, looked up): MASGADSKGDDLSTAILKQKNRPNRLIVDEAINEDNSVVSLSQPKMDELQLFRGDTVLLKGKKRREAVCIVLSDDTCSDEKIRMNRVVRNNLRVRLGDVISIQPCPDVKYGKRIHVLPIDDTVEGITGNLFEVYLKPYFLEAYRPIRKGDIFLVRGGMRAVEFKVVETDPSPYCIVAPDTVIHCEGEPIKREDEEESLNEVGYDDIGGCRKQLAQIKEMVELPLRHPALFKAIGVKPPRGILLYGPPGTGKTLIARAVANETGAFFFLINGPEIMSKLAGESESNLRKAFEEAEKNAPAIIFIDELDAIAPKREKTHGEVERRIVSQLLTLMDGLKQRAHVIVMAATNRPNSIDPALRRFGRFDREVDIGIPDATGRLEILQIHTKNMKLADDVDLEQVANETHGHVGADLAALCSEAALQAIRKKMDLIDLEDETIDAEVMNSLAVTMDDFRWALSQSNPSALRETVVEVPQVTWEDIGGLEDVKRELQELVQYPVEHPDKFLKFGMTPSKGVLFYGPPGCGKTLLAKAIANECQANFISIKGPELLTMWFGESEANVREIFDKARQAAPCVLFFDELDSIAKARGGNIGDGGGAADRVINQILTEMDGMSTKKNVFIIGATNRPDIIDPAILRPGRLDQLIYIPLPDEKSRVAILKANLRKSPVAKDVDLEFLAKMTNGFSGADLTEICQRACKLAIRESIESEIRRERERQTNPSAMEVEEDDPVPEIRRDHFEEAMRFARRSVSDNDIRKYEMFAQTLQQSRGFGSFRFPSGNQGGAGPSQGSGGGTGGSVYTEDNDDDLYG
Wee1 stab conf – human Wee1 degradation inhibition, confirmation; shares compounds with Wee1 degr inh; HeLa Luc-Wee1K328M degradation, luminescence; vehicle 0%, proteasome-blocked wells 100%; activation, % at 5 µM; actives 4% (n = 1,100); AID 1410; in the data active means activation above about 8.9%
Starred values were filed as active, the others as inactive; i = inactive; nt = no result given. Compounds with a hit are over-represented: about 1.6% of the library has one in this group of screens.

SMILES | Hsp70 activator | Wee1 degr inh | DTT redox prof | HSV replic up | p97 inhibitor | Wee1 stab conf
Cc1ccc(OCCSc2nc(N)cc(N)n2)cc1 | 0 | 11* | 0 | i | 5 | 0
CC1CCN(CC(O)COc2cccc(F)c2)CC1 (configuration not stated) | 0 | 14* | -3 | i | -7 | 1
CCCc1nc(SCC(=O)N2CCc3ccccc3C2)c2ccccc2n1 | 0 | -1 | 2 | i | 3 | nt
c1ccc2nc(-c3ccc4c(c3)OCO4)ccc2c1 | 0 | 10* | -1 | i | 0 | 3
O=C(Nc1ccc(-c2csnn2)cc1)C(Cl)(Cl)Cl | nt | -4 | nt | i | 6 | nt
N/C(=N\OC(=O)c1ccc(=O)n(Cc2ccc(Cl)cc2)c1)c1ccccn1 | 0 | 11* | -1 | i | 4 | 0
NS(=O)(=O)c1ccc(CCNC(=O)c2cc(-c3cccs3)nc3ccccc23)cc1 | 0 | 12* | -1 | i | 1 | 3
O=C(/C=C/c1ccc(Cl)cc1)Nc1nccs1 | 0 | 13* | -1 | i | -4 | 0
CCO[C@@H]1OC(C(=O)Nc2ccccc2)=C[C@H](c2coc3ccccc3c2=O)[C@H]1CCCO | 0 | 0 | -2 | i | -1 | nt
COc1ccccc1CC(=O)Nc1ccc(-c2noc(COc3ccc(Br)cc3)n2)cc1 | 0 | 1 | 1 | i | -2 | nt
Cc1noc(C)c1Cn1nc(C(=O)O)c2ccccc2c1=O | 0 | 12* | 0 | i | -1 | -1
COC(=O)c1ccc(NC(=O)C2CCCN(S(C)(=O)=O)C2)cc1 (configuration not stated) | 0 | -3 | -2 | i | 0 | nt
CC(=O)NS(=O)(=O)c1ccc(NC(=O)CSc2ccc(Cl)cc2)cc1 | 0 | 13* | -1 | i | 7 | 1
Cc1ccc2nc(SCC(=O)Nc3cccc(S(=O)(=O)N(C)C)c3)[nH]c2c1 | 0 | 9 | 0 | i | 2 | nt
Cc1c(-c2ncn[nH]2)sc(C#N)c1-c1ccccc1 | 0 | -4 | 0 | i | 5 | nt
O=C(CCc1nc2ccccc2c(=O)[nH]1)Nc1ccc(N2CCCCC2)cc1 | 0 | 11* | -1 | i | 1 | 0
C#CCOCCOCCOCCNc1nc(N2CCN(C(=O)[C@H](CCC(=O)O)n3cc(C(N)CC(C)C)nn3)CC2)nc(N2CCN(C(=O)[C@H](CCC(=O)O)n3cc(C(N)CC(C)C)nn3)CC2)n1 (some centres not stated) | 0 | 12* | 0 | i | 0 | -2
COc1ccc(S(=O)(=O)n2[nH]c(=O)c(CCO)c2C)c([N+](=O)[O-])c1 | 0 | 1 | 0 | i | 3 | nt
CCOC(=O)NC(=O)/C(N=Nc1cc(C)cc(C)c1)=C(\C)O | 0 | -1 | 0 | i | -3 | nt
Cc1ccc(CCNC(=O)CNC(=S)N(Cc2ccccc2)Cc2cccnc2)cc1 | 0 | 15* | -1 | i | 1 | 0
COCCCNC(CC(=O)Nc1ccccc1C(=O)OC)C(=O)O (configuration not stated) | 0 | 0 | 0 | nt | 7 | nt
CCN(CC)CCN(C(=O)c1ccc(CN2CCCCC2)o1)C(C(=O)NC1CCCCC1)c1ccc(F)cc1 (configuration not stated) | 0 | 11* | 0 | i | 2 | -2
CCOC(=O)CSc1nc(-c2ccncc2)ccc1C#N | 0 | 14* | -1 | i | 9 | 2
Nc1c2c(nc3sc4c(c13)CCCC4)-c1ccccc1CC2 | nt | 18* | nt | i | 3 | 1
CCOC(=O)N1CCN(C(=O)CNCc2cccs2)CC1 | 0 | 2 | 1 | i | -7 | nt
SMILES | Hsp70 activator | Wee1 degr inh | DTT redox prof | HSV replic up | p97 inhibitor | Wee1 stab conf
COc1ccc(/C=N/NC(=O)CCC(=O)Nc2ccccc2)cc1OC | 0 | -1 | 0 | i | 10 | nt
CC(=O)N(Cc1ccc(Br)cc1)c1ccccc1C(=O)O | nt | 2 | nt | i | 5 | nt
COc1cccc(-c2nc(CCl)cs2)c1 | 0 | 0 | -1 | i | 4 | nt
Cc1cc(C)n(-c2cccc(Cl)c2C#N)n1 | nt | 13* | nt | i | 2 | -4
O=C(CCc1ccccc1)Nc1ccc(Cl)cn1 | 0 | 5 | -3 | i | 0 | nt
COc1cccc(NC(=O)C2CC(=O)N(C)C(=Nc3cccc(F)c3)S2)c1 (configuration not stated) | 0 | 3 | 0 | nt | 5 | nt
O=C1CCC/C1=C/Nc1ccc(Cl)cc1 | 0 | 1 | 3 | i | 3 | nt
Cc1ccc(NC(=O)CSc2nnc(-c3cccs3)o2)cc1S(=O)(=O)N(C)C | 0 | 21* | -1 | i | 0 | 2
Cc1ccc2nc(-c3ccc(NC(=O)COC(=O)c4cncc(Br)c4)cc3)sc2c1 | 0 | 15* | 0 | i | 8 | -3
C/C=C/c1cc(CN2CCN(c3ccccc3)CC2)c(O)c(OC)c1 | 0 | 11* | -1 | i | -6 | -5
CCOC(=O)C1CCN(C(=O)CS(=O)Cc2nc(-c3ccc(C)cc3)oc2C)CC1 (configuration not stated) | 0 | 1 | -1 | i | -10 | nt
O=C(Nc1ccc(-c2ccc3nncn3n2)cc1)C1CCCC1 | 0 | -2 | 0 | i | 2 | nt
Cc1ccc(S(=O)OCC(=O)Nc2cc(Cl)ccc2N2CCOCC2)cc1 (configuration not stated) | 0 | 16* | -1 | i | -2 | 3
Cc1csc2c(=O)sc(NC(=O)c3ccc(F)cc3)nc12 | nt | -1 | nt | i | 11 | nt
N#C/C(=C\c1cccc([N+](=O)[O-])c1)C(=O)Nc1cccnc1 | 0 | 1 | 0 | i | 0 | nt
CNc1ccc(Br)cc(C(=O)/C=C/c2ccc(OC)cc2)c1=O | 0 | -1 | 0 | i | 5 | nt
CNC(=O)COc1ncnc2scc(-c3ccc(F)cc3)c12 | 0 | 12* | -1 | i | -3 | 1
COc1ccc(-c2nc(-c3ccc4c(c3)OCO4)[nH]c2-c2ccc(OC)cc2)cc1 | 0 | 13* | 0 | i | 6 | 0
COC(=O)C[N+](C)(C)C/C=C\c1ccccc1 | 0 | -3 | 1 | i | 3 | nt
CCN(CCC(=O)Nc1cc([N+](=O)[O-])ccc1OC)Cc1ccccc1 | 0 | 13* | 0 | nt | 1 | 3
C#CCOCCOCCOCCNc1nc(N2CCN(C(=O)[C@H]([C@@H](C)CC)n3cc([C@@H](N)CC(C)C)nn3)CC2)nc(N2CCN(C(=O)[C@H](CCCCN)n3cc([C@@H](N)C(C)CC)nn3)CC2)n1 (some centres not stated) | 0 | 15* | 1 | i | 4 | -1
Cc1ccccc1-c1noc(-c2ccc(O)cc2)n1 | 0 | 11* | 1 | i | -2 | 6
